Shown are actives, neighbours in structure and some others; about 2.4% of the full set was active somewhere.
POLH inh – blocks human DNA polymerase eta activity; Q9Y253; recombinant Pol eta, fluorescent DNA replication assay; Potency, µM (series often up to 114 µM), for inactives: top-dose activity change, negative = inhibition, actives largely listed as inhibitors; 1.2% of 390,000 active; also: % is scaled to controls: 0 for no effect and ±100 for the full control effect
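Fluorescent replication assay: 50 nM final substrate added after a 15 min room-temperature compound preincubation with 10 nM enzyme. Signal taken at 0 min and again at 10 min.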
FEN1 inhibitor – blocks human flap endonuclease 1. P39748. 0.35% of 390,000 active. Recombinant FEN1 flap cleavage, fluorescence, 15 min. Potency, µM (doses to about 114 µM), inactives show at the top dose activity change, negative = inhibition, usual class: inhibitors. AID 588795; also: % is scaled to controls: 0 for no effect and ±100 for the full control effect; nearly all actives have a fitted effect of over 65% in size
Target sequence (P39748 whole entry, looked up): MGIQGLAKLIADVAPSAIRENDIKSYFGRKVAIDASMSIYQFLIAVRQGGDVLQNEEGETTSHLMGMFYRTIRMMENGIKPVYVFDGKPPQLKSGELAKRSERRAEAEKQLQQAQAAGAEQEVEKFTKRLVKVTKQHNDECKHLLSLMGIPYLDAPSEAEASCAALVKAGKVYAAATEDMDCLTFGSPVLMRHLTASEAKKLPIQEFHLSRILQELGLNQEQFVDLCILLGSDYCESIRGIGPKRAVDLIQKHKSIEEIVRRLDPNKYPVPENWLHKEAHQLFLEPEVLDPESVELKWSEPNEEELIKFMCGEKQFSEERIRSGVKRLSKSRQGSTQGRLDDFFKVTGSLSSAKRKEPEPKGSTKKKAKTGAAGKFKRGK
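Potency values derive from four-parameter Hill fits of normalized qHTS data. The reaction used 10 nM FEN1 preincubated 15 min at room temperature with compound, then 50 nM DNA substrate, read at 0 and 15 min.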
Pol beta inh – DNA polymerase beta (human) inhibition | P06746 | Pol beta primer extension/strand displacement, fluorescence kinetic | Potency, µM (titrated, usually from 114 µM), without a hit: at the highest dose activity change, negative = inhibition, hits mostly inhibitors | 1.3% of 340,000 active | AID 485314; also: % is scaled to controls: 0 for no effect and ±100 for the full control effect
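Kinetic readout of DNA synthesis with strand displacement by Pol beta. Compound and 10 nM enzyme sit 15 min at room temperature; 50 nM substrate starts the reaction, read immediately and at 10 min.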
POLK inh – DNA polymerase kappa (human) inhibition; purified Pol kappa, fluorescent DNA synthesis assay, 10 min; 0.53% of 400,000 active; Potency, µM (highest dose often 107 µM), for inactives: at the highest dose activity, negative = inhibition, usual class: inhibitors; AID 588579; also: % is scaled to controls: 0 for no effect and ±100 for the full control effect
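10 nM Pol kappa was preincubated with compounds for 15 min at room temperature. Reaction started with 50 nM (final) substrate. Fluorescence read kinetically at 0 and 10 min.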
WRN helicase inh – inhibitors of human WRN helicase; Potency, µM (highest dose often 114 µM), inactives show at the highest dose activity change, negative = inhibition, usual class: inhibitors; WRN helicase unwinding, fluorescent forked duplex, kinetic; Q14191; 0.46% of 360,000 active; also: % is scaled to controls: 0 for no effect and ±100 for the full control effect; nearly all actives have a fitted effect of over 55% in size
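Enzyme (20 nM final) and test compound sit together 15 min at room temperature before substrate addition. Substrate is a single-forked duplex oligonucleotide (100 nM) labelled with fluorophore and quencher, with 2 mM ATP; helicase unwinding raises red fluorescence, read kinetically.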
Pol iota inh – blocks human DNA polymerase iota activity; 1% of 390,000 active; Pol iota fluorescent replication assay, 10 min; AID 588590; Potency, µM (series often up to 115 µM), for the others: at the top dose activity, negative = inhibition, most hits filed as inhibitors
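Fluorescent replication assay read twice, at 0 min and 10 min after adding 50 nM (final) substrate. Enzyme (10 nM) and compounds were first incubated 15 min at room temperature; enzyme-free buffer wells were negative controls.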
The depositor's hits bear a star; [ ] = dose if it differs, or a comment. Calls follow the shape of the dose curve; as a rule, active = well fitted curve in the direction sought with a large enough effect; inconclusive = small, poorly fitted or top-dose-only effect, or another doubt; inactive = no such curve, though single readings can be large; an effect the other way counts as inactive or inconclusive. Potency is read from the fitted curve at half-maximal effect.

Screening COc1ccccc1CCn1c(=O)c(-c2ccccc2)nc2cncnc21 returned POLK inh -2%[60.1 µM].
COc1ccc(Cl)cc1NC(=O)CC(C)=O was read as POLH inh -16%, FEN1 inhibitor 0%, Pol beta inh 22%, POLK inh -10%, WRN helicase inh -3% and Pol iota inh -1%.
Screening Cc1cc(C(=O)CSc2nnc(-c3ccco3)o2)c(C)n1C returned POLH inh -6%, FEN1 inhibitor -11%, POLK inh inconclusive, WRN helicase inh -4%[11.6 µM] and Pol iota inh 35µM*.
C=CCn1c(SCC(=O)NCc2ccco2)nc2ccccc2c1=O was read as POLH inh -7%, FEN1 inhibitor -9%, Pol beta inh -24%, POLK inh -13%, WRN helicase inh -14% and Pol iota inh -6%.
For O=C(Cc1cccs1)Nc1ccc(Cl)cc1 the results were POLH inh -8%, FEN1 inhibitor -1%, Pol beta inh 0%, POLK inh -1%, WRN helicase inh 2% and Pol iota inh inconclusive.
Screening Cc1ccc(S(=O)(=O)N2CCC(c3nc(-c4cccs4)nc4ccccc34)CC2)cc1 returned FEN1 inhibitor -16%, POLK inh inconclusive and Pol iota inh 8%.
C=C[C@H](CC(C)C)N(Cc1ccccc1)S(=O)(=O)N(Cc1ccccc1)[C@H](C=C)CC(C)C was read as FEN1 inhibitor 2%, POLK inh -21% and Pol iota inh 22%.
N#Cc1ccccc1Cn1c(=O)n(CCCC(=O)NCc2ccccc2Cl)c(=O)c2ccccc21 was read as POLH inh -10%, FEN1 inhibitor 1%, Pol beta inh 1%, POLK inh -60% and Pol iota inh 89µM*.
For O=C(Nc1nncs1)c1cc2c(s1)CCC2 the results were POLH inh -2%, FEN1 inhibitor 17%, Pol beta inh -10%, POLK inh -1%, WRN helicase inh -14% and Pol iota inh -4%.
Screening CCN(CC)CCCOc1cc2nc(N3CCCN(C)CC3)nc(NC3CCN(C)CC3)c2cc1OC returned FEN1 inhibitor 25µM*, POLK inh -14% and Pol iota inh inconclusive.
For O=C(Nc1ccc(S(=O)(=O)N2CCCCC2)cc1)c1ccc(=O)[nH]c1 the results were POLH inh 5%, FEN1 inhibitor -15%, POLK inh -8%, WRN helicase inh 5% and Pol iota inh inconclusive.
For COc1cc(/C=C/C(=O)OCC(=O)NCc2ccco2)ccc1OC(F)F the results were POLH inh -15%, FEN1 inhibitor -1%, Pol beta inh 17%, POLK inh -7%, WRN helicase inh -16% and Pol iota inh 22%.
Screening COc1ccc(C(=O)CSc2nnc(-c3ccco3)c(-c3ccco3)n2)cc1 returned POLH inh 13µM*, FEN1 inhibitor inconclusive, Pol beta inh 13µM*, POLK inh -75%, WRN helicase inh inconclusive and Pol iota inh inconclusive.
Screening C#CCOCCOCCOCCNc1nc(N2CCN(C(=O)[C@H](Cc3cc4ccccc4[nH]3)n3cc([C@@H](N)C(C)CC)nn3)CC2)nc(N2CCN(C(=O)[C@H](Cc3cc4ccccc4[nH]3)n3cc([C@@H](N)Cc4ccc(O)cc4)nn3)CC2)n1 (stereo not given in full) returned Pol beta inh 83%.
Screening COc1ccc(NC(=O)Nc2ccc(OC)c(OC)c2)c([N+](=O)[O-])c1 returned POLH inh -3%, FEN1 inhibitor 6%, Pol beta inh 31%, POLK inh 6%, WRN helicase inh -6% and Pol iota inh 1%.
`O=C(COc1ccccc1)Nc1nc(-c2cccnc2)cs1` gave POLH inh inconclusive, FEN1 inhibitor -2%, POLK inh -14%, WRN helicase inh -1% and Pol iota inh -6%.
`C[C@H](NC(=O)/C(C#N)=C/c1ccc(O)c(O)c1)c1ccccc1` gave POLH inh 22µM*, Pol beta inh 5%[57.1 µM], POLK inh inconclusive and Pol iota inh inconclusive.
`C=CCn1c(SCC(=O)NCCOC)nc2scc(-c3ccco3)c2c1=O` gave POLH inh 18µM*, FEN1 inhibitor 6%, Pol beta inh inconclusive, POLK inh inconclusive, WRN helicase inh inconclusive and Pol iota inh inconclusive.
COc1ccccc1NC(=O)C1=C(C)Nc2nc(-c3ccco3)nn2C1c1ccccc1F (stereo not given) was read as POLH inh -10%, FEN1 inhibitor 3%, Pol beta inh 5%, POLK inh -2% and Pol iota inh 6%.
Cc1nc2c(C(=O)NCCc3ccccc3)c[nH]n2c(=O)c1Cc1ccccc1F was read as POLH inh 3%, FEN1 inhibitor -2%, Pol beta inh inconclusive, POLK inh -24% and Pol iota inh 79µM*.
`Cc1nn(CC(=O)NCCc2ccco2)c(=O)c2nn(-c3ccccc3)c(C)c12` gave POLH inh 32µM*, FEN1 inhibitor -14%, Pol beta inh 89µM*, POLK inh -44%, WRN helicase inh -3%[11.6 µM] and Pol iota inh 22µM*.
`CN1CCN(S(=O)(=O)c2cccc(C(=O)Nc3sccc3C(N)=O)c2)CC1` gave POLH inh 45µM*, FEN1 inhibitor -20%, POLK inh inconclusive, WRN helicase inh 0%[11.6 µM] and Pol iota inh 45µM*.
`CCc1nn(CC(=O)Nc2cccc(C(C)=O)c2)c(=O)c2cc3sccc3n12` gave POLH inh -1%, FEN1 inhibitor 1%, Pol beta inh -1%, POLK inh -17% and Pol iota inh -10%.
For Cc1ccc(OCC(=O)NCC2(N3CCOCC3)CCCCC2)cc1C the results were POLH inh -14%, FEN1 inhibitor 4%, Pol beta inh 3%, POLK inh inconclusive and Pol iota inh 89µM*.
O=C(CSc1ccc2c(c1)OCCO2)NCc1ccco1 was read as POLH inh inconclusive, FEN1 inhibitor -11%, Pol beta inh 40µM*, POLK inh inconclusive, WRN helicase inh -14% and Pol iota inh inconclusive.
`Cc1ccc(C)n1Cc1ccc(C(=O)O)cc1` gave POLH inh -98%, FEN1 inhibitor 4µM*, Pol beta inh 2.8µM*, POLK inh 1.3µM*, WRN helicase inh 2.8µM* and Pol iota inh 0.71µM*.
COc1ccc(NC(=O)/C(C#N)=C\c2ccc(-c3cccc(C(=O)O)c3C)o2)cc1 was read as POLH inh 22µM*, FEN1 inhibitor 4%, Pol beta inh 7.9µM*, POLK inh inconclusive, WRN helicase inh 3%[11.6 µM] and Pol iota inh inconclusive.
Screening Cc1ccc(S(=O)(=O)N2CC=C(c3ccc(F)cc3)CC2)cc1 returned POLH inh -7%, FEN1 inhibitor -14%, Pol beta inh 20%, POLK inh -11%, WRN helicase inh 4% and Pol iota inh 18%.
`O=C1/C(=C\c2ccco2)SC(=S)N1C1CCCCC1` gave Pol beta inh 45µM*.
